The supplement of paper PMC8728848
Shown is part of a subset that was picked to be rich in the strongest signals.

Columns and labels:
Assay in all cases: glycan array binding signal (z-score within array); higher = stronger binding
Settings in all cases: glycan notation: IUPAC condensed, linker removed
[1] = target: Fuc(a1-2)Gal(b1-3)GalNAc(b1-3)Gal(a1-4)Gal(b1-4)Glc
Summary of the method: (§1)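 Glycan array binding is given as a within-array Z-score, which can be read as non-binding when negative. The arrays, 3228 of them, came from the Consortium for Functional Glycomics database and were retained only where the protein sequence was available. Z-scores were averaged across arrays of the same protein sequence at different concentrations or buffers and across linkers.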

[2] = target: Fuc(a1-2)Gal(b1-3)GlcNAc(b1-3)[Neu5Ac(a2-6)Gal(b1-4)GlcNAc(b1-6)]Gal(b1-4)Glc
Summary of the method: as §1

[3] = target: Fuc(a1-2)Gal(b1-4)GlcNAc(b1-2)Man(a1-3)[Fuc(a1-2)Gal(b1-4)GlcNAc(b1-2)Man(a1-6)]Man(b1-4)GlcNAc(b1-4)GlcNAc
Summary of the method: as §1

[4] = target: Fuc(a1-2)[Gal(a1-3)]Gal(b1-4)GlcNAc
Summary of the method: as §1

[5] = target: Fuc(a1-2)[Gal(a1-3)]Gal(b1-4)GlcNAc(b1-2)Man(a1-3)[Fuc(a1-2)[Gal(a1-3)]Gal(b1-4)GlcNAc(b1-2)Man(a1-6)]Man(b1-4)GlcNAc(b1-4)GlcNAc
Summary of the method: as §1

[6] = target: Fuc(a1-2)[Gal(a1-3)]Gal(b1-4)GlcNAc(b1-2)Man(a1-3)[Fuc(a1-2)[Gal(a1-3)]Gal(b1-4)GlcNAc(b1-2)Man(a1-6)]Man(b1-4)GlcNAc(b1-4)[Fuc(a1-6)]GlcNAc
Summary of the method: as §1

[7] = target: Fuc(a1-2)[GalNAc(a1-3)]Gal
Summary of the method: as §1

[8] = target: Fuc(a1-2)[GalNAc(a1-3)]Gal(b1-3)GlcNAc(b1-2)Man(a1-3)[Fuc(a1-2)[GalNAc(a1-3)]Gal(b1-3)GlcNAc(b1-2)Man(a1-6)]Man(b1-4)GlcNAc(b1-4)GlcNAc
Summary of the method: as §1

[9] = target: Fuc(a1-2)[GalNAc(a1-3)]Gal(b1-3)GlcNAc(b1-2)Man(a1-3)[Fuc(a1-2)[GalNAc(a1-3)]Gal(b1-3)GlcNAc(b1-2)Man(a1-6)]Man(b1-4)GlcNAc(b1-4)[Fuc(a1-6)]GlcNAc
Summary of the method: as §1

[10] = target: Fuc(a1-2)[GalNAc(a1-3)]Gal(b1-4)GlcNAc(b1-2)Man(a1-3)[Fuc(a1-2)[GalNAc(a1-3)]Gal(b1-4)GlcNAc(b1-2)Man(a1-6)]Man(b1-4)GlcNAc(b1-4)GlcNAc
Summary of the method: as §1

[11] = target: Fuc(a1-2)[GalNAc(b1-3)]Gal
Summary of the method: as §1

[12] = target: Fuc(a1-3)[Gal(b1-4)]GlcNAc
Summary of the method: as §1

[13] = target: Fuc(a1-3)[Gal(b1-4)]GlcNAc(b1-2)Man(a1-3)[Fuc(a1-3)[Gal(b1-4)]GlcNAc(b1-2)Man(a1-6)]Man(b1-4)GlcNAc(b1-4)GlcNAc
Summary of the method: as §1

[14] = target: Fuc(a1-3)[Gal(b1-4)]GlcNAc(b1-3)Gal(b1-3)[Fuc(a1-4)]GlcNAc
Summary of the method: as §1

Gal(a1-4)Gal(b1-4)GlcNAc = target: Gal(a1-4)Gal(b1-4)GlcNAc
Summary of the method: as §1

Gal(b1-3)GlcNAc = target: Gal(b1-3)GlcNAc
Summary of the method: as §1

[15] = target: Gal(b1-3)GlcNAc(b1-2)Man(a1-3)[GlcNAc(b1-4)][Gal(b1-3)GlcNAc(b1-2)Man(a1-6)]Man(b1-4)GlcNAc(b1-4)GlcNAc
Summary of the method: as §1

[16] = target: Gal(b1-3)GlcNAc(b1-3)Gal(b1-3)GlcNAc
Summary of the method: as §1

[17] = target: Gal(b1-3)GlcNAc(b1-3)Gal(b1-4)GlcNAc(b1-2)[Gal(b1-3)GlcNAc(b1-3)Gal(b1-4)GlcNAc(b1-6)]Man(a1-6)[Gal(b1-3)GlcNAc(b1-3)Gal(b1-4)GlcNAc(b1-2)Man(a1-3)]Man(b1-4)GlcNAc(b1-4)[Fuc(a1-6)]GlcNAc
Summary of the method: as §1

[18] = target: Gal(b1-3)GlcNAc(b1-3)Gal(b1-4)GlcNAc(b1-6)[Gal(b1-3)GlcNAc(b1-3)]Gal(b1-4)Glc
Summary of the method: as §1

[19] = target: Gal(b1-3)GlcNAc(b1-3)Gal(b1-4)[Fuc(a1-3)]GlcNAc(b1-6)[Gal(b1-3)GlcNAc(b1-3)]Gal(b1-4)Glc
Summary of the method: as §1

[20] = target: Gal(b1-3)[Fuc(a1-4)]GlcNAc(b1-6)GalNAc
Summary of the method: as §1

Gal(b1-4)GlcNAc(b1-2)Man = target: Gal(b1-4)GlcNAc(b1-2)Man
Summary of the method: as §1

[21] = target: Gal(b1-4)GlcNAc(b1-3)Gal(b1-4)GlcNAc(b1-3)Gal(b1-4)GlcNAc(b1-2)[Gal(b1-4)GlcNAc(b1-3)Gal(b1-4)GlcNAc(b1-3)Gal(b1-4)GlcNAc(b1-6)]Man(a1-6)[Gal(b1-4)GlcNAc(b1-3)Gal(b1-4)GlcNAc(b1-3)Gal(b1-4)GlcNAc(b1-2)Man(a1-3)]Man(b1-4)GlcNAc(b1-4)[Fuc(a1-6)]GlcNAc
Summary of the method: as §1

[22] = target: Gal(b1-4)GlcNAc(b1-3)Gal(b1-4)GlcNAc(b1-3)Gal(b1-4)GlcNAc(b1-3)Gal(b1-4)GlcNAc(b1-2)[Gal(b1-4)GlcNAc(b1-3)Gal(b1-4)GlcNAc(b1-3)Gal(b1-4)GlcNAc(b1-3)Gal(b1-4)GlcNAc(b1-6)]Man(a1-6)[Gal(b1-4)GlcNAc(b1-3)Gal(b1-4)GlcNAc(b1-3)Gal(b1-4)GlcNAc(b1-3)Gal(b1-4)GlcNAc(b1-2)Man(a1-3)]Man(b1-4)GlcNAc(b1-4)[Fuc(a1-6)]GlcNAc
Summary of the method: as §1

B1: PX9937F-bfa-516-16-516 (Bacteroides fragilis) (protein)
chain: LDIDPTSSIADSNYWKTEAQFSTFNVGLHALLRECSFNFFLLGEPRADIYGDVPFGGEATQGMERLPFNTINKENTGISNFAGMYKVINQINLMIAKTKETTVLSEAGKNYYLGEAYGMRAYLYFHLLRSWGDVILYLDYTNGASLDLSNLSKAASPAEEVMKQIKEDITASEKGFGSDYSFKYGRYYWSMAATQMLKGEVYLWSGRQMGGGTADYTTAKTALQSIVSNANVSLQDDFSKVFAYNNKDNSEIIFSIRNAKDEYNMWDDRFRQNLVPQQAYMTSTYCNKEGVSFKDLPEGQLNGLIRLQIRYDLYNKAFRDGDTRKDASMTAVYQKQQDGTVKYIAPFCNKYQGVLLDGASQRSFLNDYPIYRYADCLLLLAEAKALLGEDPTAEINQVRERAYGKEFFEANKATLAYPNDKGDFYTDNKYMSGDEDPLEAILKERMREFMFEGKRWYDLRLLGADYVTKRTSAVATRLLWPINESVLTDNPALKQTPGYQN
- glycan array binding signal (z-score) [1]: 0.493
- glycan array binding signal (z-score) [2]: -0.097
- glycan array binding signal (z-score) [3]: -0.256
- glycan array binding signal (z-score) [4]: -0.012
- glycan array binding signal (z-score) [5]: 1.48
- glycan array binding signal (z-score) [6]: -0.006
- glycan array binding signal (z-score) [7]: -0.222
- glycan array binding signal (z-score) [8]: -0.141
- glycan array binding signal (z-score) [9]: -0.135
- glycan array binding signal (z-score) [10]: 2.69
- glycan array binding signal (z-score) [11]: 1.64
- glycan array binding signal (z-score) [12]: -0.071
- glycan array binding signal (z-score) [13]: -0.045
- glycan array binding signal (z-score) [14]: -0.161
- glycan array binding signal (z-score) (Gal(a1-4)Gal(b1-4)GlcNAc): -0.077
- glycan array binding signal (z-score) (Gal(b1-3)GlcNAc): -0.207
- glycan array binding signal (z-score) [15]: 0.179
- glycan array binding signal (z-score) [16]: -0.041
- glycan array binding signal (z-score) [17]: 7.79
- glycan array binding signal (z-score) [18]: -0.142
- glycan array binding signal (z-score) [19]: -0.388
- glycan array binding signal (z-score) [20]: 1.88
- glycan array binding signal (z-score) (Gal(b1-4)GlcNAc(b1-2)Man): -0.006
- glycan array binding signal (z-score) [21]: 4.38
- glycan array binding signal (z-score) [22]: 3.95
